Results from PubChem BioAssay (NCATS).
Values joined by “and” are separate entries in the source; they are usually repeats but may differ in a detail not shown here. Equal values may be shown once. Inconclusive results are not listed. Active and inactive are the calls of the source. Calls follow the shape of the dose curve; as a rule, active = well fitted curve in the direction sought with a large enough effect; inconclusive = small, poorly fitted or top-dose-only effect, or another doubt; inactive = no such curve, though single readings can be large; an effect the other way counts as inactive or inconclusive.

Assays:
[1] = biological target: Cellular tumor antigen p53 (Homo sapiens) (UniProt P04637); assay: Primary qHTS for small molecule compounds that upregulate eGFP-tagged delta133p53alpha (in N-terminal) cells. (AID 2060322); conditions: NCI-H358 eGFP-delta133p53alpha fluorescence, 24 h; activation: hits give high values; also: nearly all actives have a fitted effect of over 75% in size; also: potency is read from the fitted curve at half-maximal effect;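 as to activation: 0% = DMSO vehicle and 100% = reference activator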
Chain of Cellular tumor antigen p53 (Homo sapiens) (P04637 whole entry, looked up): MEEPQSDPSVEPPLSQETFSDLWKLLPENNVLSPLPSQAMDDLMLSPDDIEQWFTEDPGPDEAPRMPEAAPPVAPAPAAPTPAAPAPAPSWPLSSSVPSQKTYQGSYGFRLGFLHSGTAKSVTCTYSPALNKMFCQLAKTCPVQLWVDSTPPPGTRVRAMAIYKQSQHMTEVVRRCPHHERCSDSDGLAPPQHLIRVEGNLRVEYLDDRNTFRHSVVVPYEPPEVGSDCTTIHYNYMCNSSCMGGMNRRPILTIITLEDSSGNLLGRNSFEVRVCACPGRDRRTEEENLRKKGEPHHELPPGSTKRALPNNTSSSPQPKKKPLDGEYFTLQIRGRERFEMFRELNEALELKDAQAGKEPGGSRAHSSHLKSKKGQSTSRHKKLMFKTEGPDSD
In short: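 NCI-H358 cells pre-induced 24 h with 10 ng/ml doxycycline to express N-terminal eGFP-delta133p53alpha, then dosed 24 h at 37C without doxycycline; fixed, Hoechst-stained, GFP intensity by laser scanning cytometry, normalized to DMSO (0%) and 57.5 uM 5-azacytidine (100%).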

[2] = biological target: Aldehyde dehydrogenase, mitochondrial (Homo sapiens) (UniProt P05091); assay: qHTS for Inhibitors of the Aldehyde Dehydrogenase Family (ALDH2) Primary screen (AID 2061308); conditions: ALDH2 enzyme inhibition qHTS, 1536-well; series mostly up to 56 µM;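 also: plate controls were vehicle for no effect and reference inhibitor for full effect; nearly all actives have a fitted effect of over 55% in size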
[3] = biological target: Retinaldehyde dehydrogenase 3 (Homo sapiens) (UniProt P47895); assay: qHTS for Inhibitors of the Aldehyde Dehydrogenase Family (ALDH1A3) Confirmatory screens (AID 2061311); conditions: ALDH inhibition qHTS; series mostly up to 46 µM; also: potency is read from the fitted curve at half-maximal effect; nearly all actives have a fitted effect of over 60% in size
[4] = biological target: Retinaldehyde dehydrogenase 3 (Homo sapiens) (UniProt P47895); assay: qHTS for Inhibitors of the Aldehyde Dehydrogenase Family (ALDH1A3) Primary screen (AID 2061315); conditions: ALDH inhibition qHTS; series mostly up to 56 µM; also: potency is read from the fitted curve at half-maximal effect
[5] = biological target: Retinaldehyde dehydrogenase 3 (Homo sapiens) (UniProt P47895); assay: qHTS for Inhibitors of the Aldehyde Dehydrogenase Family (ALDH1A3) Validation screen (AID 2061312); conditions: ALDH1A3 enzyme inhibition qHTS validation, fluorescence; series mostly up to 84.7 µM; also: nearly all actives have a fitted effect of over 45% in size; also: potency is read from the fitted curve at half-maximal effect
[6] = biological target: Aldehyde dehydrogenase 1A1 (Homo sapiens) (UniProt P00352); assay: qHTS for Inhibitors of the Aldehyde Dehydrogenase Family (ALDH1A1) Confirmatory screens (AID 2061316); conditions: ALDH inhibition qHTS; series mostly up to 47.3 µM; also: nearly all actives have a fitted effect of over 65% in size; also: potency is read from the fitted curve at half-maximal effect
[7] = BET inhibitor-based combinations targeting novel dependencies in MECOM-rearranged (r) AML: SET-2 cell line (AID 2202231); conditions: SET-2 AML cells viability, CellTiter-Glo luminescence, 48 h; viability: hits give low values, concentration not given here; also: potency is read from the fitted curve at half-maximal effect; nearly all actives have a fitted effect of over 35% in size
In short: (§1)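 500 cells/well; 11-pt dose curve; 48 h, standard incubator; CellTiter-Glo luminescence after 15 min RT; DMSO/empty-well normalization; AUC plus Z-AUC (mean-centered within each line).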

[8] = BET inhibitor-based combinations targeting novel dependencies in MECOM-rearranged (r) AML: OCI-AML3 cell line (AID 2202232); conditions: CellTiter-Glo luminescence, 48 h; Potency: OCI-AML3 viability; series mostly up to 46 µM; also: potency is read from the fitted curve at half-maximal effect; nearly all actives have a fitted effect of over 35% in size
In short: as §1

[9] = BET inhibitor-based combinations targeting novel dependencies in MECOM-rearranged (r) AML: MV-4-11 cell line (AID 2202233); conditions: MV-4-11 AML viability, CellTiter-Glo luminescence, 48 h; series mostly up to 46 µM; also: potency is read from the fitted curve at half-maximal effect; nearly all actives have a fitted effect of over 45% in size
In short: (§2)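 Cells were plated at 500 per well and exposed to each drug across an 11-point dose range for 48 hr at standard incubator conditions. Viability was read by CellTiter-Glo luminescence, and activity was expressed as AUC and per-cell-line Z-transformed AUC.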

[10] = BET inhibitor-based combinations targeting novel dependencies in MECOM-rearranged (r) AML: HNT-34 cell line (AID 2202234); conditions: HNT-34 AML viability, CellTiter-Glo luminescence, 48 h; series mostly up to 46 µM; also: potency is read from the fitted curve at half-maximal effect; nearly all actives have a fitted effect of over 35% in size
In short: as §2

[11] = BET inhibitor-based combinations targeting novel dependencies in MECOM-rearranged (r) AML: UCSD-AML1 cell line (AID 2202235); conditions: UCSD-AML1 AML cells viability, CellTiter-Glo, 48 h; series mostly up to 46 µM; also: potency is read from the fitted curve at half-maximal effect; nearly all actives have a fitted effect of over 40% in size
In short: as §2

[12] = BET inhibitor-based combinations targeting novel dependencies in MECOM-rearranged (r) AML: AML-191 cell line (AID 2202236; also: potency is read from the fitted curve at half-maximal effect; nearly all actives have a fitted effect of over 35% in size); conditions: AML-191 viability, CellTiter-Glo luminescence, 48 h; series mostly up to 46 µM
In short: as §1

[13] = BET inhibitor-based combinations targeting novel dependencies in MECOM-rearranged (r) AML: AML-194 cell line (AID 2202237; also: potency is read from the fitted curve at half-maximal effect; nearly all actives have a fitted effect of over 40% in size); conditions: AML-194 (MECOM-r AML) viability, CellTiter-Glo, 48 h; series mostly up to 46 µM
In short: as §1

CNCCC(c1cccs1)c1ccc(O)c2ccccc12 (stereo not drawn)
inactive: activation [1] -7.67% | Potency [2]
active: Potency [3] 22.5 µM | Potency [4] 15.8 µM

CC(=O)NCC1CN(c2ccc(-c3ccc(CNCc4cn[nH]n4)cc3)c(F)c2)C(=O)O1 (stereo not drawn)
inactive: activation [1] -4.77% | Potency [2]
active: Potency [5] 3.98 µM

COc1ccc(S(=O)(=O)Nc2cccnc2Nc2ccc(O)cc2)cc1
active: Potency [3] 10.1 µM | Potency [4] 7.94 µM | Potency [6] 6.34 µM | Potency [7] 1.32 µM | Potency [8] 0.662 µM | Potency [9] 0.742 µM | Potency [10] 0.59 µM | Potency [11] 0.468 µM | Potency [12] 0.468 µM | Potency [13] 0.662 µM
inactive: activation [1] -22.5% and 22.4% | Potency [2]

CC1=CC2=C(C)C(=O)C(C)(O)C(O)C2CO1 (stereo not drawn)
inactive: activation [1] -5.34% | Potency [2] | Potency [6]
active: Potency [3] 22.5 µM

CN1CC2CN(c3ccc4oc5ccccc5c(=O)c4c3)CC2C1 (stereo not drawn)
inactive: activation [1] 0.955% | Potency [2] | Potency [5] | Potency [4]

COc1cc2nc(C3CC3)nc(N3CCN(c4ccccc4OC)CC3)c2cc1OC
inactive: Potency [2] | Potency [5] | Potency [4]
active: Potency [1] 16.9 µM

COc1ccc(-c2cnc3ccc(NCc4ccc(S(N)(=O)=O)cc4)nn23)cc1OC
inactive: activation [1] 5.73% | Potency [2] | Potency [5] | Potency [4]

O=C(NCc1ccc(OC(F)(F)F)cc1)C1c2ccccc2C(=O)N1C1CCOCC1 (stereo not drawn)
inactive: activation [1] -5.73% | Potency [2] | Potency [5] | Potency [4]

COc1cc(N2CCOCC2)ccc1NC(=O)c1csc(-c2cccnc2)n1
inactive: activation [1] 24.8% | Potency [2] | Potency [5] | Potency [4]
